PubChem BioAssay AID488851 (National Center for Advancing Translational Sciences (NCATS), 2010)
Records with an inconclusive call do not appear. Active and inactive are the calls of the source. The call rests on the fitted dose curve; in most records, active means well fitted activation curve with a large enough effect; inconclusive means small, poorly fitted or top-dose-only effect; inactive means flat fitted curve, though single readings scatter.

target: Lysosomal acid glucosylceramidase (Homo sapiens) (UniProt P04062); assay: qHTS Assay for Inhibitors and Activators of N370S glucocerebrosidase as a Potential Chaperone Treatment of Gaucher Disease: Purified Non-mutant Confirmation for Probe SAR; settings: purified GC, 4MU-beta-glucoside fluorescence, 40 min; series mostly up to 57.5 µM
Source text: NIH Chemical Genomics Center [NCGC] NIH Molecular Libraries Probe Production Centers Network [MLPCN] MLPCN Grant: MH086442-01 Assay Submitter (PI): Wei Zheng Glucocerebrosidase (GC) catalyzes the hydrolysis of beta-glucocerebroside to glucose and ceramide in lysosomes. Mutations in the glucocerebrosidase gene result in Gaucher disease, an autosomal recessive lysosomal storage disorder. Many of the mutations encountered in patients with Gaucher disease are missense alterations that may cause misfolding, decreased stability and/or mistrafficking of this lysosomal protein. […] These inhibitors include iminosugar analogs and three non-iminosugar inhibitors identified from a previous HTS of 62,000 compounds with the wild type recombinant enzyme. However, the enhancement of enzyme activity by the chaperone action of an enzyme inhibitor must be balanced against the direct inhibition of the enzyme. An enzyme activator could also function as a chaperone by binding to the enzyme and helping to correct its misfolding and mistrafficking. While activators for GC have not yet been identified, they may have better therapeutic potential than inhibitors. Therefore the discovery and development of chemical activators may provide a new strategy for the chaperone therapy. We have optimized a new assay using N370S mutant GC derived from the spleen of a Gaucher patient. […] In addition, the MLPCN compound library has expanded, which increases the chance of finding new and better probes. This assay characterizes compound activity using purified wildtype enzyme instead of mutant enzyme from tissue homogenate. Compound activity differences may be due to the absence of endogenous cofactors found in tissue homogenate as well as inherent differences in enzyme stability and catalytic activity between the N370S and wildtype forms of the protein.
NCGC Assay Protocol Summary: This is a fluorogenic enzyme assay with 4-methylumbelliferyl-beta-D-glucopyranoside as the substrate and purified wildtype glucocerebrosidase as the enzyme preparation. Upon the hydrolysis of this fluorogenic substrate, the resulting product, […] which can be detected by a standard fluorescence plate reader. Data were normalized to the controls for basal activity (without enzyme) and 100% activity (with enzyme). The AC50 values were determined from concentration-response data modeled with the standard Hill equation. Assay buffer: 50 mM citric acid (titrated with potassium phosphate to pH 5.0), 100 mM potassium chloride, 10 mM sodium chloride, 1 mM magnesium chloride, 0.01% Tween-20. 1536-well assay protocol: (1) Add 2 ul/well of glucocerebrosidase enzyme solution (5 nM final) (2) Add 23 nL compounds in DMSO solution. The final titration was 0.5 nM to 58 uM. (3) Add 2 ul of substrate (1 mM final) (4) Incubate at 37C for 40 min. (5) Add 2 ul stop solution (1M NaOH and 1M Glycine mixture, pH 10) (6) Detect the assay plate in a ViewLux plate reader (PerkinElmer) with Ex=365 nm and Em=440nm. Keywords: Glucocerebrosidase, beta-glucosidase, Gaucher Disease, pharmacological chaperone, chaperone therapy, high throughput screening, glucocerebrosidase inhibitor, MLSMR, MLSCN, NIH Roadmap, qHTS and NCGC

Chain of Lysosomal acid glucosylceramidase (Homo sapiens) (P04062 whole entry, looked up): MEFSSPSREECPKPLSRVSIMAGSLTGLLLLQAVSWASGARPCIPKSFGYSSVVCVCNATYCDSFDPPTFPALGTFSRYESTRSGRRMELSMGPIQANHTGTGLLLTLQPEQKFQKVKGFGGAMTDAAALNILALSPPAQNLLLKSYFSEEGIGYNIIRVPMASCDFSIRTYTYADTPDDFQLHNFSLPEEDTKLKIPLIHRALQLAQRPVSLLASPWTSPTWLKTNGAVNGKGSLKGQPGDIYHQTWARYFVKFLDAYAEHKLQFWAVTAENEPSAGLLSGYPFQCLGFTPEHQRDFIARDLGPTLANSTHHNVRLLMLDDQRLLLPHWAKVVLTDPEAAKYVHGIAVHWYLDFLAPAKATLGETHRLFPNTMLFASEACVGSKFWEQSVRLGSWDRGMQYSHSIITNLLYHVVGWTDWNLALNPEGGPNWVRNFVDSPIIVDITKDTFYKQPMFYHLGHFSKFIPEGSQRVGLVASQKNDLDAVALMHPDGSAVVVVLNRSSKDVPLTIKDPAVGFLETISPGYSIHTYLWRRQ

Structure (SMILES) | Potency
Cc1cc(C)n2ncc(C(=O)Nc3ccccc3C)c2n1 | 13 µM (active)
CCc1ccc(NC(=O)c2cnn3c(C)cc(C)nc23)cc1 | 11.6 µM (active)
Cc1cc(C)n2ncc(C(=O)NC3CCCCC3)c2n1 | 11.6 µM (active)
COc1ccc(NC(=O)c2cnn3c(C)cc(C)nc23)cc1 | 16.3 µM (active)
Cc1cc(C)n2ncc(C(=O)Nc3ccc(Br)cc3)c2n1 | 16.3 µM (active)
Cc1cc(C)n2ncc(C(=O)NC(C)C)c2n1 | 41.1 µM (active)
Cc1ccc(NC(=O)c2cnn3c(C)cc(C)nc23)c(C)c1 | 20.6 µM (active)
COc1ccc(NC(=O)c2cnn3c(C)cc(C)nc23)cc1Cl | 20.6 µM (active)
Cc1cc(C)n2ncc(C(=O)NCc3ccco3)c2n1 | 23.1 µM (active)
Cc1ccc(NC(=O)c2cnn3c(C)cc(C)nc23)cc1 | 9.19 µM (active)
COc1ccc(NC(=O)c2cnn3c(C)cc(C)nc23)cc1OC | inactive
Cc1cc(C)n2ncc(C(=O)Nc3ccc4c(c3)CCC4)c2n1 | 10.3 µM (active)
Cc1cc(C)n2ncc(C(=O)Nc3ccncc3)c2n1 | inactive
O=C(Nc1ccccc1Sc1ccccc1)c1cnn2c1NC(=C1CC1)C=C2C(F)F | 32.6 µM (active)
CC(=O)Nc1ccccc1NC(=O)c1cnn2c(C)cc(C)nc12 | inactive
Cc1cc(C)n2ncc(C(=O)NCc3ccccc3)c2n1 | 32.6 µM (active)

Structure (SMILES) | Potency
CNC(=O)c1cnn2c(C)cc(C)nc12 | inactive
COc1ccc(NC(=O)c2cnn3c(C)cc(C)nc23)cc1F | 13 µM (active)
CC(=O)c1cccc(NC(=O)c2cnn3c(C)cc(C)nc23)c1 | 32.6 µM (active)
Cc1cc(C)n2ncc(C(=O)Nc3ccc(C)c(C)c3)c2n1 | 5.8 µM (active)
Cc1cccc(NC(=O)c2cnn3c(C)cc(C)nc23)c1 | 16.3 µM (active)
Cc1cc(C)n2ncc(C(=O)Nc3ccc(C(F)(F)F)cc3)c2n1 | 6.51 µM (active)
Cc1cc(C)n2ncc(C(=O)Nc3ccc(S(C)(=O)=O)cc3)c2n1 | inactive
Cc1cc(C)n2ncc(C(=O)Nc3ccc4c(c3)OCO4)c2n1 | 10.3 µM (active)
C#Cc1ccc(NC(=O)c2cnn3c(C)cc(C)nc23)cc1 | 5.17 µM (active)
Cc1cc(C)n2ncc(C(=O)Nc3cccc(C#N)c3)c2n1 | inactive
Cc1cc(C)n2ncc(C(=O)N3CCCC3)c2n1 | inactive
Cc1cc(C)n2ncc(C(=O)NC3CCC(C(C)(C)C)CC3)c2n1 (stereo unspecified) | 13 µM (active)
Cc1cc(C)n2ncc(C(=O)Nc3ccc4c(c3)OCCO4)c2n1 | 16.3 µM (active)
CC(=O)c1ccc(NC(=O)c2cnn3c(C)cc(C)nc23)cc1 | inactive
Cc1cc(C)n2ncc(C(=O)Nc3ccccc3)c2n1 | 7.3 µM (active)
